HSF-1 act – increases HSF-1 driven luciferase reporter signal; NIH3T3-HGL HSF-1 luciferase reporter, MG132, 8 h; 100% = twice DMSO control signal; activation, % at 9 µM; 300,000 compounds, 1.7% hits;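 active = mean replicate activation of at least 50% with a set share of replicates each reaching 50%; inconclusive = only one of those two conditions met; inactive = mean below 50% and too few replicates reaching it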
MITF TRPM1 HTS – MITF TRPM1 promoter activation in melanoma cells. SK-MEL-5 TRPM1-promoter luciferase, 24 h; % of positive control, neutral wells = 0. activation, % at 12.5 µM. 300,000 compounds, 0.75% hits;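 active = mean activation of at least 80% with every replicate also reaching 80%; inconclusive = mean reaches 80% but some replicate falls short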
Wnt bcat act – activates Wnt/beta-catenin signaling in a reporter cell assay; activation, % at 9.35 µM; activator, plate reader; AID 743398; 300,000 compounds, 1.2% hits; in the data active = activation above about 30%, passing the limit was not always enough; inconclusive = no clear call, values can overlap the other calls
esBAF inh – blocks esBAF chromatin remodeling in mouse ES cells; Bmi1-luciferase knock-in reporter, 24 h; 100% = twice the neutral-well signal; reporter increase, % at 12.5 µM; 350,000 compounds, 2% hits; AID 602393; in the data active = activation above about 40%; inconclusive = no clear call, values can overlap the other calls;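 note: a rise in the Bmi1 reporter signal indicates esBAF inhibition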
HSF1 inhib – HSF1 inhibition; NIH3T3-HGL HSE-luciferase, MG132-induced, luminescence 8 h; stronger effect = lower value; AID 2098; 300,000 compounds, 0.77% hits; activity change, negative = inhibition, % at 7.5 µM (by protocol);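 active = more than half of replicate wells show activity change below -50%, luminescence cut by over half; inconclusive = some wells, but at most half, below -50%; inactive = no replicate well below -50%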;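 note: luciferase reports HSF-1 transcriptional activity via heat shock element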
A number is an active result; i = inactive; ? = inconclusive; nt = not tested or not shown. A selection: hits, their analogues and other compounds. The true share with any hit is near 3.9%.

SMILES	HSF-1 act	MITF TRPM1 HTS	Wnt bcat act	esBAF inh	HSF1 inhib
CC=Cc1ccc2n(c1=O)C[C@H]1[C@H](CO)[C@@H](C(=O)NCC3CCCCC3)[C@@H]2N1C(C)=O (mixture of isomers)	nt	nt	nt	i	nt
CO[C@H]1CN(C)C(=O)c2cc(NC(=O)c3cc(C)on3)ccc2OC[C@H](C)NC[C@@H]1C	nt	nt	nt	i	nt
CC(C)CC#Cc1ccc2c(c1)O[C@@H](CN(C)CC1CCOCC1)[C@@H](C)CN([C@H](C)CO)S2(=O)=O	nt	nt	nt	i	nt
CCCN1C[C@@H](C)[C@H](OC)CN(C)C(=O)c2ccc(NC(=O)c3ccccc3F)cc2OC[C@@H]1C	nt	nt	nt	i	nt
COc1cc(OC)c(NC2c3ccccc3C(=O)N2c2cc(C)ccn2)cc1Cl (centres undefined)	i	nt	39	i	i
Cc1c(CC(=O)N[C@H](C(=O)O)C(C)C)c(=O)oc2cc3c(cc12)CCC(C)(C)O3	i	i	35	61	i
Cc1ccc(C(=O)NCCc2ccc(F)cc2)s1	i	89.4	42.5	i	i
COc1ccc(OCc2cc(C(=O)N3C[C@H]4CC[C@H]3C4)no2)c(Cl)c1	i	84	i	61	i
CC(C)(C)[C@H]1C=C(C(=O)Nc2ccccc2)O[C@@H](OCCCCO)C1	i	i	i	i	-61
O=C(c1ccco1)N1CCN(Cc2ccc(F)cc2)CC1	i	i	i	i	i
COc1cccc(-c2cnc3c(c2)C(=O)N([C@H](C)CO)C[C@H](C)[C@H](CN(C)C(C)=O)O3)c1	nt	nt	nt	i	nt
CCOc1cc(CNc2ccc3c(c2)OCCO3)cc(Br)c1OC	i	i	nt	i	i
Cc1ccc(NC(=O)c2cc(C)on2)cc1	i	97	nt	i	i
O=C(COc1ccc(Br)cc1Cl)NC(=S)Nc1ccccn1	i	i	i	50	i
C[C@@H]1CN([C@H](C)CO)C(=O)c2cc(NC(=O)C3CCCCC3)ccc2O[C@H]1CN(C)Cc1ccc(Cl)c(Cl)c1	nt	nt	nt	i	nt
C[C@H]1CN([C@@H](C)CO)S(=O)(=O)c2ccc(-c3cccc(C(=O)N(C)C)c3)cc2O[C@H]1CN(C)C(=O)Nc1ccc(F)cc1	nt	nt	nt	i	nt
Cc1cc(C(=O)NCCC2=CCCCC2)c(C)o1	60.1	i	i	i	i
CC(C)(C)C(=O)NC(=S)Nc1sc2c(c1C(N)=O)CCC2	i	i	i	i	i
O=C(NCc1ccco1)c1cc(-c2cccs2)on1	72	i	nt	i	i
Cc1ccc(Nc2nc(-c3ccc(O)c(O)c3)cs2)nc1	i	nt	i	nt	i
CO[C@@H]1CN(C)C(=O)c2ccc(NC(=O)Nc3ccccc3)cc2OC[C@H](C)N(C(=O)Nc2c(C)noc2C)C[C@@H]1C	nt	nt	nt	i	nt
COc1ccc(C(=O)COc2ccccc2C(N)=O)cc1	i	i	i	i	i
Cc1[nH]n(-c2ccccc2)c(=O)c1C=NCCc1ccccc1	90	i	i	nt	i
CCOC(=O)c1ccc(NC(=S)Nc2ccc(C)cc2)cc1	i	i	i	i	i
Cc1cccc2cc(/C=N/Nc3ccc(C(=O)O)cc3)c(Cl)nc12	i	153	38	nt	i
SMILES	HSF-1 act	MITF TRPM1 HTS	Wnt bcat act	esBAF inh	HSF1 inhib
CCOc1ccc(N/C=C/C(=O)c2ccc(C)cc2)c([N+](=O)[O-])c1	i	88	nt	nt	i
CCN1C/C(=C/c2ccc(OC)c(O)c2)C(=O)/C(=C/c2ccc(OC)c(O)c2)C1	i	i	i	nt	-79
CCOc1ccc(/C=C/C(=O)c2ccccc2)cc1OC	62.9	i	76.2	nt	i
CC(C)c1onc(C(=O)N2CCN(C(c3ccccc3)c3ccccc3)CC2)c1[N+](=O)[O-]	i	i	i	i	-57
O=C(N/N=C/c1cc([N+](=O)[O-])ccc1O)NC12CC3CC(CC(C3)C1)C2	i	i	i	nt	-50
COc1ccc(N=Nc2ccc(CO)cc2)cc1	72	nt	i	nt	i
COc1ccc(S(=O)(=O)N(C)C[C@H]2OCCCC[C@H](C)Oc3ccc(NC(=O)Nc4c(C)noc4C)cc3C(=O)N([C@H](C)CO)C[C@@H]2C)cc1	nt	nt	nt	i	nt
O=C(c1ccccc1)N1C[C@@H]2[C@H](c3ccccc31)[C@@H](CO)N2C(=O)c1ccccn1	nt	nt	nt	i	nt
COc1ccc(S(=O)(=O)Nc2ccc3c(c2)C(=O)N([C@H](C)CO)C[C@H](C)[C@H](CN(C)S(=O)(=O)c2cccs2)OCCCC[C@H](C)O3)cc1	nt	nt	nt	i	nt
CC(C)c1ccc(/C=C/C(=O)n2nnc3ccccc32)cc1	83	nt	i	i	i
C[C@H](CO)N1C[C@H](C)[C@H](CN(C)C)OCCCC[C@H](C)Oc2ccc(N(C)C)cc2C1=O	nt	nt	nt	i	nt
Cc1cc(NS(=O)(=O)c2ccc(NC(=O)/C=C/c3ccc(Br)cc3)cc2)no1	i	i	i	i	i

Assay outcomes as filed in PubChem.
